Laboratory results published in PubChem BioAssay (EPA / NIEHS).
Active and inactive are the calls of the source. Rule for the calls: active = hit-call score of the fitted dose curve at least 0.9, where 1 is the maximum; inactive = score below 0.9.

assay: ATG_ERE_CIS: Attagene CIS-FACTORIAL HepG2 Assay for Estrogen Response Element (ERE) (AID 2282940); conditions: HepG2 ERE cis-reporter, Attagene RNA transcript; actives raise or lower the signal
Experimental: ATG_CIS is a cell-based, multiplexed-readout assay that uses HepG2, a human liver cell line, with measurements taken at 24 hours after chemical dosing in a 24-well plate.ATG_ERE_CIS is one of 52 assay component(s) measured or calculated from the ATG_CIS assay. It is designed to make measurements of mRNA induction, a form of inducible reporter, as detected with fluorescence intensity signals by Reverse transcription polymerase chain reaction (RT-PCR) and Capillary electrophoresis technology.Data from the assay component ATG_ERE_CIS was analyzed into 1 assay endpoint. This assay endpoint, ATG_ERE_CIS, was analyzed with bidirectional fitting relative to DMSO as the negative control and baseline of activity. Using a type of inducible reporter, measures of mRNA for gain or loss-of-signal activity can be used to understand the reporter gene at the transcription factor-level as they relate to the gene ESR1. Furthermore, this assay endpoint can be referred to as a primary readout, because this assay has produced multiple assay endpoints where this one serves a reporter gene function. To generalize the intended target to other relatable targets, this assay endpoint is annotated to the nuclear receptor intended target family, where the subfamily is steroidal.
Human liver HepG2 cells are transiently transfected with multiple reporter transcription units (MRTUs) in 6-well plates using FuGene 6 reagent (Roche; 3 ml FuGene/1 mg DNA). The MRTU constructs are regulated by a cis-regulating element (promoter). […] A major difference between the CIS and TRANS system is that in CIS activities of endogenous TFs are measured, whereas the TRANS assay evaluates changes in activities of exogenous, chimeric NR-Gal4 proteins. […] At the end of 24 hour incubation, total RNA was isolated using TriZol reagent (Invitrogen). The isolated RNA is then reverse-transcribed using oligo(dT) primer and Mo-MLV reverse transcriptase (Invitrogen) with DNAse I (Ambion) treatment for 30 min. The one-tenth of the produced cDNA was amplified by PCR using Taq DNA polymerase (Invitrogen) and two reporter sequence-specific primers. The PCR products were fluorescently labeled by primer extension with 6-arboxyfluorescein (6-FAM) 5'-labeled reporter sequence-specific primer (2 min at 95 C, 20 s at 68 C and 10 min at 72 C) and these products were digested with 5U of HpaI (New England Biolabs) for 2h at 37 C. The fragments were purified using Qiaquick PCR columns (Qiagen), analyzed on an ABI 3130xL genetic analyzer (Applied Biosystems) with peak positions identified by using a set of X-rhodamine (ROX)-labeled MapMarker1000 molecular weight standards (BioVentures). The raw capillary electrophoresis data was processed using Attagraph software (Attagene).

Compound	outcome	AC50
Cc1ncc([N+](=O)[O-])n1C	inactive	–
CO[Si](C)(OC)c1ccccc1	inactive	–
Cc1ccc(Nc2ccc(O)c3c2C(=O)c2ccccc2C3=O)cc1	inactive	–
OCCOCCOCCOCCO	inactive	–
CC(C)=CCO	inactive	–
CCCCCC(=O)OCCc1ccccc1	inactive	–
Cc1ccc2n[nH]nc2c1	inactive	–
CCCCOCCOCCOCCOCCO	inactive	–
OCc1cccnc1	inactive	–
Nc1cccc(S(=O)(=O)c2cccc(N)c2)c1	inactive	–
CN(C)CCCN	inactive	–
CC(CCO)CCc1ccccc1 (stereo not given)	–	24.2 µM (active)
CCOC(=S)SSC(=S)OCC	inactive	–
CC(C)(C)C(=O)c1ccccc1	inactive	–
CC(C)Oc1ccccc1O	inactive	–
N#Cc1ccc(CC(=NNC(=O)Nc2ccc(OC(F)(F)F)cc2)c2cccc(C(F)(F)F)c2)cc1	inactive	–
NC(=O)c1ccccc1Cl	inactive	–
O=C(Nc1ccccc1)c1cc([N+](=O)[O-])ccc1Cl	inactive	–
CCCCCCCCC	–	63.2 µM (active)
CC1(C)[C@H](C(=O)OCc2cccc(Oc3ccccc3)c2)[C@@H]1C=C(Cl)Cl	inactive	–

Compound	outcome	AC50
C=C(C)[C@@H]1CCC2=CC(=O)C[C@@H](C)[C@]2(C)C1	inactive	–
CC1(C)CCC(C)(C)c2cc(C(=O)Nc3ccc(C(=O)O)cc3)ccc21	inactive	–
CCCCCCCCCCCCCC(=O)O	inactive	–
CNCCCC12CCC(c3ccccc31)c1ccccc12	inactive	–
CC(C)(N)CO	inactive	–
BrC1CCC(Br)C(Br)CCC(Br)C(Br)CCC1Br (stereo not given)	inactive	–
C=C(C)C(=O)O[C@H]1C[C@@H]2CC[C@@]1(C)C2(C)C	–	60.7 µM (active)
Cc1ccc(S)cc1	inactive	–
CC(=O)OCCOC(C)=O	inactive	–
O=Nc1ccc(Nc2ccccc2)cc1	inactive	–
CCC/C=C/C=O	inactive	–
Nc1ccc(S(=O)(=O)O)c(N)c1	inactive	–
C[C@]12CC[C@H]3[C@@H](CCC4=CC(=O)CC[C@@]43C)[C@@H]1CC[C@@H]2C(=O)CO	–	0.635 µM (active)
O=Cc1ccc(F)cc1	inactive	–
C=C(C)C(=O)OCc1ccccc1	inactive	–
COC(=O)c1ccc(C)cc1	inactive	–
CC(=O)OCCC(C)CC(C)(C)C (stereo not given)	inactive	–
CCc1c(C)cc(N)c(CC)c1N	inactive	–
O=C(O)CCCCCCCCCCC(=O)O	inactive	–
CCn1c2ccccc2c2cc(N)ccc21	inactive	–
